Assay results taken from the supplement of paper PMC12350171.
Where a name gives a salt, the structure may show the parent alone.

Experiments:
Conditions in all cases: 20 µM
[1] = system: Salmonella enterica typhimurium; test: growth AUC normalised to DMSO control (fraction of control); higher = less growth inhibition, active = hit call of the paper
Method in brief: (§1)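 After two anaerobic passages, pathogens were added at a starting OD578 of 0.01 to pre-reduced mGAM plates holding compound at 20 μM with 1% DMSO; hemin and NAD were supplemented for Haemophilus parainfluenzae. Sealed with breathable membranes, plates were read at OD578 hourly for 24 h, in three biological replicates. The trapezoidal rule, applied up to the exponential-to-stationary transition, gave the growth-curve AUC, which was normalised to DMSO controls on the same plate.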

Shigella flexneri = test: as above
Method in brief: as §1

Vibrio cholerae = test: as above
Method in brief: as §1

[2] = system: Yersinia pseudotuberculosis; test: as above
Method in brief: as §1

P. vulgatus RND KO = test: growth AUC normalised to DMSO control (median) (fraction of control); higher = less growth inhibition, active = hit call of the paper
Method in brief: (§2)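 Anaerobic growth was tracked hourly at OD578 for 24 h in 96-well plates of mGAM seeded at OD578 0.01 with each approved-drug library compound at 20 μM and 1% DMSO. Strains had first been passaged twice overnight without oxygen. Three biological replicates were run. The reported median is the area under the curve, calculated by the trapezoidal rule on curves truncated at entry into stationary phase and normalised to vehicle wells on the same plate.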

P. vulgatus WT = test: as above
Method in brief: as §2

[3] = system: S. enterica typhimurium WT; test: as above
Method in brief: as §2

[4] = system: S. enterica typhimurium tolC KO; test: as above
Method in brief: as §2

Measured: growth AUC normalised to DMSO control
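Throughout, for growth AUC normalised to DMSO control (median): active when median AUC fell below 0.1.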

CCOC(=O)[C@H](CCc1ccccc1)N[C@@H](C)C(=O)N1CCC[C@H]1C(=O)O [Enalapril maleate]
inactive: [1] 1 | Shigella flexneri 1.04 | Vibrio cholerae 1.03 | [2] 1.02 | P. vulgatus RND KO 1 | P. vulgatus WT 1.02 | [3] 1.01 | [4] 0.997

COc1c(O[C@@H]2O[C@H](CO)[C@@H](O)[C@H](O)[C@H]2O)cc2c(c1OC)-c1ccc(SC)c(=O)cc1[C@@H](NC(C)=O)CC2 [Thiocolchicoside]
inactive: [1] 0.993 | Shigella flexneri 0.98 | Vibrio cholerae 1 | [2] 0.988 | P. vulgatus RND KO 1.01 | P. vulgatus WT 0.999 | [3] 1 | [4] 1

CC(=C(CCO)SSCC1CCCO1)N(C=O)Cc1cnc(C)nc1N (stereo in doubt) [Fursultiamine hydrochloride]
inactive: [1] 1.01 | Shigella flexneri 0.965 | Vibrio cholerae 1 | [2] 1.01 | P. vulgatus RND KO 1.02 | P. vulgatus WT 0.995 | [3] 0.986 | [4] 0.999

CC(C)(C)NCC(O)c1cc(O)cc(O)c1 (stereo not given) [Terbutaline hemisulfate]
inactive: [1] 1.02 | Shigella flexneri 1.03 | Vibrio cholerae 1.07 | [2] 1 | P. vulgatus RND KO 1.06 | P. vulgatus WT 1.06 | [3] 1.01 | [4] 1.01

C[C@]12CC[C@@H]3c4ccc(OS(=O)(=O)O)cc4CC[C@H]3[C@@H]1CCC2=O [Estropipate piperazine salt]
inactive: [1] 0.985 | Shigella flexneri 0.974 | Vibrio cholerae 0.991 | [2] 0.965 | P. vulgatus RND KO 0.987 | P. vulgatus WT 0.983 | [3] 0.997 | [4] 0.996

CCN(CC)C(=O)/C(C#N)=C/c1cc(O)c(O)c([N+](=O)[O-])c1 [Entacapone]
inactive: [1] 1.02 | Shigella flexneri 1.04 | Vibrio cholerae 1.07 | [2] 0.998 | P. vulgatus RND KO 0.987 | P. vulgatus WT 0.996 | [3] 0.997 | [4] 1

Clc1ccccc1C(c1ccccc1)(c1ccccc1)n1ccnc1 [Clotrimazole]
inactive: [1] 0.992 | Shigella flexneri 1.02 | Vibrio cholerae 0.932 | [2] 0.985 | P. vulgatus RND KO 0.952 | P. vulgatus WT 0.954 | [3] 0.995 | [4] 0.829

Cc1cccc(C)c1OCC(C)N (stereo not given) [Mexiletine hydrochloride]
inactive: [1] 1.01 | Shigella flexneri 1.05 | Vibrio cholerae 1.05 | [2] 1.01 | P. vulgatus RND KO 1.03 | P. vulgatus WT 1.05 | [3] 1 | [4] 0.999

CCCN(CCC)S(=O)(=O)c1ccc(C(=O)O)cc1 [Probenecid]
inactive: [1] 1.02 | Shigella flexneri 1.03 | Vibrio cholerae 1.02 | [2] 1.02 | P. vulgatus RND KO 1 | P. vulgatus WT 1.02 | [3] 1.02 | [4] 0.895

CNCCC=C1c2ccccc2CCc2ccccc21 [Nortriptyline hydrochloride]
inactive: [1] 0.998 | Shigella flexneri 0.991 | Vibrio cholerae 0.937 | [2] 0.992 | P. vulgatus RND KO 0.99 | P. vulgatus WT 1.01 | [3] 1 | [4] 0.971

CC(C)NCC(O)c1ccc(O)c(O)c1 (single isomer, unassigned; (-)) [(-) Isoproterenol hydrochloride]
inactive: [1] 1.01 | Shigella flexneri 1.03 | Vibrio cholerae 1.05 | [2] 1.02 | P. vulgatus RND KO 0.979 | P. vulgatus WT 0.967 | [3] 1 | [4] 0.992

CC(C)[C@H](N)C(=O)OCCOCn1cnc2c(=O)nc(N)[nH]c21 [Valacyclovir hydrochloride]
inactive: [1] 0.993 | Shigella flexneri 1.03 | Vibrio cholerae 0.995 | [2] 1.01 | P. vulgatus RND KO 0.999 | P. vulgatus WT 1.02 | [3] 1 | [4] 1.02

Cc1ccc(N(CC2=NCCN2)c2cccc(O)c2)cc1 [Phentolamine hydrochloride]
inactive: [1] 1.03 | Shigella flexneri 1.01 | Vibrio cholerae 1.02 | [2] 0.975 | P. vulgatus RND KO 1 | P. vulgatus WT 0.991 | [3] 0.999 | [4] 0.99

O=C1O[C@H]([C@@H](O)CO)C(O)=C1O [Ascorbic acid]
inactive: [1] 1.02 | Shigella flexneri 1.07 | Vibrio cholerae 1.02 | [2] 0.989 | P. vulgatus RND KO 1.05 | P. vulgatus WT 1.04 | [3] 1.01 | [4] 0.997

Nc1nc(N)c2nc(-c3ccccc3)c(N)nc2n1 [Triamterene]
inactive: [1] 0.942 | Shigella flexneri 1.06 | Vibrio cholerae 0.99 | [2] 0.95 | P. vulgatus RND KO 0.973 | P. vulgatus WT 0.971 | [3] 0.954 | [4] 0.939
